# Screens (PubChem)
# The list is not random: actives were taken first. Their share in the collection is about 5%.
# Vaccinia Venus: qHTS for Stage-Specific Inhibitors of Vaccinia Orthopoxvirus: Venus Reporter Primary qHTS | AID 720580, 2013 | hit rate 0.46% among 330,000 | Vaccinia virus Venus reporter expression, fluorescence | Potency, µM (top dose mostly 36.5 µM), inactives show top-dose activity change, negative = inhibition, usual class: inhibitors; calls by dose curve; tested in A549 cells; note: potency is the fitted concentration of half-maximal effect; nearly all actives have a fitted effect of over 30% in size
# TbPYK inhibitor: qHTS of Trypanosoma Brucei Inhibitors; pyruvate kinase (Trypanosoma brucei), Q57TT1; TbPYK enzyme, Kinase-Glo Plus ATP luminescence, 45 min; Potency, µM (series often up to 76.8 µM), for inactives: at the highest dose activity, negative = inhibition, actives largely listed as inhibitors; hit rate 0.12% among 410,000; note: potency is the fitted concentration of half-maximal effect; nearly all actives have a fitted effect of over 50% in size
#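 Luminescence from Kinase-Glo Plus, added after a 45-minute room-temperature reaction, served as the end-point read-out. The enzyme and substrate were preincubated with compound before ADP (130 uM final) initiated turnover. Concentration-effect curves came from normalized qHTS data.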
# LmPK inhibitor: qHTS Assay for Inhibitors of Leishmania Mexicana Pyruvate Kinase (LmPK); Q27686; purified LmPK, Kinase-Glo ATP luminescence, 1 h; Potency, µM (doses to about 57.5 µM), without a hit: at the top dose activity change, negative = inhibition, hits mostly inhibitors; hit rate 0.37% among 290,000; AID 1721, 2009; note: potency is the fitted concentration of half-maximal effect
# Target sequence (Q27686 whole entry, looked up): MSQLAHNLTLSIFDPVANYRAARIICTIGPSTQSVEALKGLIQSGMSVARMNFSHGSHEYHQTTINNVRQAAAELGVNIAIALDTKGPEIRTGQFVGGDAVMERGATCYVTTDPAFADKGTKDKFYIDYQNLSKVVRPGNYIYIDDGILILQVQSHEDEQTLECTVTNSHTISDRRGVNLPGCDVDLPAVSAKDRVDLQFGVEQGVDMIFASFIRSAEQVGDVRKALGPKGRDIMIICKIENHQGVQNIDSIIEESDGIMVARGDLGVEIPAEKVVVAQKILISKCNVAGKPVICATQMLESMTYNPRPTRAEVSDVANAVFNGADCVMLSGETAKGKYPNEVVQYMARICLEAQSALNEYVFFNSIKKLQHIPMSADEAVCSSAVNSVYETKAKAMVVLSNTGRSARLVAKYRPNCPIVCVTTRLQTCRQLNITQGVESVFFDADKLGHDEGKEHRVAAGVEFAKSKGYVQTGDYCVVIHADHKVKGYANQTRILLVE
#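 Kinase-Glo luminescence read after 1 h RT reaction of 0.1 nM LmPK with 0.5 mM PEP and 0.1 mM ADP. Activity scaled between uninhibited and enzyme-free controls.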
# VACV mCherry inh: qHTS for Stage-Specific Inhibitors of Vaccinia Orthopoxvirus: mCherry Reporter Primary qHTS | hit rate 0.63% among 310,000 | Vaccinia virus mCherry reporter infection, fluorescence | AID 720579, 2013 | Potency, µM (titrated, usually from 36.5 µM), without a hit: top-dose activity change, negative = inhibition, hits mostly inhibitors; calls by dose curve; tested in A549 cells; note: potency is the fitted concentration of half-maximal effect; nearly all actives have a fitted effect of over 35% in size
# HCMV inh: qHTS Assay for inhibitors of the human cytomegalovirus (HCMV); activity change, negative = inhibition, % at 57.5 µM; HFF cells, HCMV-luciferase reporter, 72 h; stronger effect = lower value; AID 1259415, 2018; hit rate 4.5% among 410,000; in the data active = activity change below about -60%; inconclusive = no clear call, values can overlap the other calls; inactive = above about -39%
#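 Inhibition of viral replication was scored as loss of reporter luminescence in HFFs infected with HCMV-luciferase (MOI 1 PFU/cell) for 72 h; compounds tested at 2 doses, normalized to buffer and Salinomycin controls.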
# * hit, by the source's call; i = inactive; ? = inconclusive; . = no result shown; ! = not active in a repeat. Unless noted, calls come from the whole dose curve; as a rule, active = well fitted curve in the direction sought with a large enough effect; inconclusive = small, poorly fitted or top-dose-only effect, or another doubt; inactive = no such curve, though single readings can be large; an effect the other way counts as inactive or inconclusive. % is set by controls: 0 for no effect and ±100 for the full control effect.
SMILES,Vaccinia Venus,TbPYK inhibitor,LmPK inhibitor,VACV mCherry inh,HCMV inh
COc1cccc(Nc2nc(C(N)Cc3ccc(F)cc3)cs2)n1 (stereo unspecified),?,-11.6%,.,?,7.1
Cc1cccc(Cn2c(SCc3ccc(C(=O)NC4CCCCC4)cc3)nc3cccnc32)c1,-20.3%,-6.0%,.,?,-83.5*
Cc1nc2sccn2c(=O)c1S(=O)(=O)NCc1ccc(F)cc1,-1.3%,-2.3%,.,-6.3%,4.7
CCc1cccc(N=c2c([N+](=O)[O-])nn(-c3ccc4c(c3)OCCO4)n2O)c1,1.5%,1.2%,2.7%,-25.6%,-67.0*
CN(C)C(=O)c1ccc(Nc2nnc(-c3ccc(O)cc3)c3ccccc23)cc1,-8.4%,3.1%,3.6%,-0.1%,?
COC(=O)c1ccc(COc2ccccc2/C=N/NS(=O)(=O)c2ccc(C)cc2)cc1,?,3.5%,9.4%,-27.0%,-94.0*
O=S(=O)(c1cccs1)N1CCN(c2nc(-c3cccs3)nc3ccccc23)CC1,-12.0%,.,.,-13.3%,.
CN(C)S(=O)(=O)c1cccc(NC(=O)c2ccc(OC(F)(F)F)cc2)c1,-30.0%,1.7%,2.4%,-4.1%,-94.8*
COc1ccccc1-n1c(-c2ccccc2)c[n+]2c1CCc1ccccc1-2,?,1.1%,2.3%,-16.9%,-99.6*
CN=c1scc(-c2cccs2)n1/N=C/c1ccccc1O,?,10.2%,?,?,-98.3*
COc1ccc(C(=O)/C=C/C(=O)N(CC(=O)NC2CCCCC2)Cc2ccc(F)cc2)c(O)c1,-19.9%,-19.0%,1.0%,i,-115.7*
COc1cc(-c2nnc(NC(=O)CCS(=O)(=O)c3ccccc3)o2)cc(OC)c1OC,5.62µM*,6.1%,.,3.55µM*,126.2
CC(C)Sc1nc2c(c(=O)[nH]c(=O)n2C)n1CC(O)COc1ccccc1 (stereo unspecified),-4.3%,-13.3%,6.7%,-7.5%,?
COCCCNc1ncnc2ccc(C)cc12,?,-3.4%,0.2%,?,-62.6*
CCC1=Nc2cc(C(=O)NCc3ccco3)ccc2Sc2ccccc21,.,-1.0%,2.5%,.,-2.5
O=C(OCC(=O)c1cccs1)c1ccccc1,.,-3.5%,15.8µM*,.,-33.1
CC(=O)Nc1ccc(CNc2nc(NC(C)C)nc3cc(-c4ccccc4)sc23)cc1,11.2µM*,1.7%,.,?,-98.1*
C[C@@H](N)C(=O)N[C@H]1CCC2C3CC=C4C[C@@H](O)CC[C@]4(C)C3CC[C@@]21C (stereo partly specified),-14.3%,-4.0%,.,i,?
COc1ccc(N2CCN(C(=O)c3cccc(S(=O)(=O)N4CCc5ccccc54)c3)CC2)cc1,-27.3%,-2.9%,.,?,-8.4
COC(=O)C[C@H]1C=C[C@H](NC(=O)Nc2ccccc2)[C@@H](CO)O1,-24.8%,.,.,?,-3.9
CCC(C(=O)NCc1ccc(OC)c(OC)c1)n1nc(C)c2c(C)n(-c3ccc(C)cc3)nc2c1=O (stereo unspecified),?,3.9%,.,-8.4%,-73.7*
Fc1ccc(NC(=S)Nc2ccc(F)c(Cl)c2)cc1Cl,10µM*,-3.7%,2.8%,?,.
CCc1ccc(-c2nc(C(N)=O)c3[nH]c(=O)n(-c4ccccc4OC)c3n2)cc1,?,1.1%,2.1%,-17.4%,-98.3*
CCOc1ccc(N(C)S(=O)(=O)c2ccc(-c3cc(C)no3)s2)cc1,.,-6.9%,4.1%,.,-31.1
Cc1cccc(OCCNc2cc(N3CCN(CCO)CC3)ccc2[N+](=O)[O-])c1,?,4.2%,3.0%,10µM*,-3.2
SMILES,Vaccinia Venus,TbPYK inhibitor,LmPK inhibitor,VACV mCherry inh,HCMV inh
Cc1ccc(S(=O)(=O)N2CCCc3cc(NC(=O)c4c(F)cccc4F)ccc32)cc1,-22.7%,2.1%,-1.7%,-9.4%,-69.2*!
CCOc1ccc2[nH]c3c(NCCc4ccc(OC)c(OC)c4)ncnc3c2c1,-6.6%,1.2%,3.9%,?,-66.1*
COc1ccc(C(=O)OCC(=O)Nc2cccc(S(=O)(=O)NC3=NCCCCC3)c2)cc1[N+](=O)[O-],-1.8%,0.3%,.,-19.8%,-2.2
Cc1cc(=O)oc2cc(NC(=O)c3cccc(Br)c3)ccc12,-8.8%,-3.8%,-3.0%,-11.8%,-74.0*
FC(F)(F)c1ccccc1NC(=S)Nc1cccc(Cl)c1,9.2%,-1.3%,1.9%,11.3%,-75.7*
COc1cc(C2C(C#N)=C(C)NC3=C2C(=O)CC(C)(C)C3)cc(OC)c1O (stereo unspecified),-14.8%,-11.2%,-2.2%,.,-61.2*
COCCN(CC(=O)Nc1cccc(C)c1C)C(=O)c1cc2ccccc2cc1OC,-5.1%,2.0%,.,i,-16.9
Cc1ccc(NCC(=O)N/N=C\c2ccc[nH]2)cc1,-18.4%,-5.9%,-8.2%,?,-29.1
COc1ccc(NC(=O)C(C)N2c3cccc4cccc(c34)S2(=O)=O)cc1 (stereo unspecified),.,-24.9%,11.8%,.,-7.6
Cc1ccc(C(=O)CCS(=O)(=O)c2ccc(F)cc2)cc1,.,-12.1%,-12.0%,.,-98.9*
O=S(=O)(Nc1ccc(Cc2ccncc2)cc1)c1ccc(Cl)cc1,-18.1%,-11.5%,2.9%,-26.2%,-65.2*
Cc1ccc(OCc2nc(-c3ccc(C(=O)N4CCN(c5cccc(C(F)(F)F)c5)CC4)cc3)oc2C)cc1,-24.2%,1.9%,.,-22.5%,0.6
COc1ccc(NC(=O)c2sc3nc(N4CCCC4)c4c(c3c2N)CC(C)(C)OC4)cc1,.,5.8%,5.7%,.,?
COc1ccccc1NC(=O)Cc1nc(=O)[nH]c(=O)[nH]1,-5.4%,-8.7%,.,-14.1%,-11.6
Cc1cc(C)c(C(N)=O)c(NC(=O)Nc2ccccc2Cl)n1,.,-5.5%,0.2%,.,-7.1
Cc1ccc(NC(=O)NCc2cccn2Cc2ccccc2)c(C)c1,-9.4%,-6.1%,.,1.9%,-8.7
Nc1ccc(C(=O)c2cccs2)cn1,-10.8%,1.6%,-0.9%,i,98.8
COc1ccc(NC(=O)c2cc(-c3cc(C)cs3)[nH]n2)cc1OC,17.4%,-1.2%,.,7.4%,-0.4
CN(CC(=O)Nc1ccc(Cl)cc1)CC(=O)Nc1cccc(Br)c1,-11.2%,-3.7%,0.0%,-5.4%,12.9
Clc1ccc(-c2c[n+](Cc3ccc(Cl)cc3Cl)c3n2CCCCC3)cc1,.,-12.3%,4.4%,.,-102.1*
COC(=O)[C@]12C[C@H](CC(=O)NCc3cccs3)C(=O)N(Cc3ccc4c(c3)OCO4)C1=C[C@H](COCc1ccccc1)O[C@@H]2C,.,.,.,.,-21.7
O=C(CSC1=NS(=O)(=O)c2ccccc21)Nc1ccccc1,10µM*,?,22.4µM*,12.6µM*,32.5
CCCCCCCCCn1c2c(c(=N)c3c1CCC3)CCCC2,?,8.6%,6.5%,?,.
COC(=O)c1ccccc1NC(=O)c1nc(S(=O)(=O)Cc2cccc(C)c2)ncc1Cl,?,5.4%,.,-25.2%,-60.1*
S=C(NCCCN1CCOCC1)N1CCN(c2nc(-c3ccc(Cl)cc3)cs2)CC1,.,-15.9%,1.3%,.,-90.9*
